Screening results as filed in PubChem BioAssay.
PME-1 Maybridge: inhibitors of human PME-1 in Maybridge library. Q9Y570. recombinant PME-1, FP-Rh probe fluorescence polarization. inhibition, % at 9 µM. 16,000 compounds, 0.5% hits. AID 2291; in the data active means inhibition above about 30%
Target sequence (Q9Y570 whole entry, looked up): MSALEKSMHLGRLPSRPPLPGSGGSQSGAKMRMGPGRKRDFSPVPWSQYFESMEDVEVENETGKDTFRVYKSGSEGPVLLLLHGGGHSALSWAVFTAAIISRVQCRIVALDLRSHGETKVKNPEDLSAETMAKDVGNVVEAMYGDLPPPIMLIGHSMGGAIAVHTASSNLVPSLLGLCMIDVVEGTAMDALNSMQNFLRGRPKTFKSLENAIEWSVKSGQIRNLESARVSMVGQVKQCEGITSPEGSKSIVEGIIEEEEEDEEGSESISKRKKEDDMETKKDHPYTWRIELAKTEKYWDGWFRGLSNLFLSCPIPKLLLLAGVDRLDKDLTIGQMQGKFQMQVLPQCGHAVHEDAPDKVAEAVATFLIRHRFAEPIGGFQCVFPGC
rat GALR2 ag: GALR2 (rat) receptor agonism; O08726; cell-based GALR2 agonist screen; activation, % at 10 µM; 16,000 compounds, 0.5% hits; in the data active means activation above about 15%
Nox1 inhibitor: human Nox1 inhibition | 16,000 compounds, 0.81% hits | HT29 cells, luminol chemiluminescence ROS | Q9Y5S8 | inhibition, % at 6.7 µM | AID 1792
NOTCH agonist: agonists of NOTCH signaling. NOTCH signaling luciferase reporter cells, luminescence. activation, % at 2.5 µM. 15,000 compounds, 0.4% hits. AID 434982; in the data active means activation above about 2.2%
S1P1 agonist: S1P1 (human) receptor agonism | AID 1044 | activation, % at 4.5 µM | 16,000 compounds, 1.5% hits | S1P1 agonist cell-based reporter assay; in the data active means activation above about 80%
Luminol counter: luminol signal inhibition, Nox1 inhibitor counter-screen. HRP/luminol/H2O2 chemiluminescence counterscreen. inhibition, % at 6.7 µM. 16,000 compounds, 0.4% hits; further: reference of the scale not given here
* = called active by the depositor; · = no result given. The list is not random: actives were taken first. Their share in the collection is about 4.1%. Unless noted, no stated cut-off is given here; in the data, active means inhibition above about 75%; inactive means the rest.

SMILES | PME-1 Maybridge | rat GALR2 ag | Nox1 inhibitor | NOTCH agonist | S1P1 agonist | Luminol counter
O=[N+]([O-])c1cc(C2SCCS2)ccc1SCc1ccco1 | 6.4 | -5.8 | 10.4 | -0.5 | 99.5* | -2.3
O=C(CCN1CCC(c2ccc(Cl)s2)=N1)c1ccc(Cl)s1 | -1.2 | -6.9 | -36.8 | 3.4* | 11.1 | -2.1
FC(F)(F)c1cc(N2CCCCC2)c2cccc(Cl)c2n1 | -5.0 | -8.4 | -31.9 | 0.1 | -0.2 | 3.4
O=C1CC(Nc2ccccc2)C=C1Nc1ccccc1 (stereo not drawn) | 0.6 | -1.9 | 0.5 | 0.9 | -8.6 | -3.6
CC(C)(C)c1ccc(C(=O)c2ncc[nH]2)cc1 | 0.9 | 2.2 | -55.7 | -0.7 | 102.8* | 2.5
O=C(Nc1ccc(S(=O)(=O)Nc2nccs2)cc1)c1sc2ccccc2c1Cl | -25.2 | -3.0 | 4.1 | -0.3 | 6.3 | -5.7
CCOC(=O)Cc1c(C(=O)OCC)[nH]c(C)c1C(=O)OCc1ccccc1 | 7.2 | -6.1 | -73.7 | 5.8* | -9.9 | -1.4
Cn1c(CC#N)n[nH]c1=S | 1.2 | -7.4 | -29.2 | -0.7 | -1.2 | -2.4
Cc1ccc(S(=O)(=O)n2nccc2-c2c(C)nc3ccccn23)cc1 | 12.9 | -7.1 | -10.6 | 0.5 | 87.5* | -0.1
Cc1c(COC(=O)Nc2ccc(Cl)cc2Cl)sc2ccccc12 | -6.2 | -6.4 | -78.3 | -0.8 | 57.5 | 2.3
CNC(=S)N(C)NC(=S)Nc1ccc(OC)c(OC)c1 | -0.1 | -3.7 | 83.9* | -0.1 | -9.4 | 30.9
C/C(=N\O)c1sc2scc(C)c2c1C | 3.6 | -5.8 | -1.0 | -0.2 | 2.3 | -8.6
O=c1c2c(-c3ccc([N+](=O)[O-])cc3)onc2n(-c2ccccc2)c(=O)n1-c1ccccc1 | 0.8 | -8.3 | 93.9* | -0.6 | 123.0* | 2.2
COCc1cc(=O)[nH]c(SCC(=O)N2CCOCC2)n1 | 0.7 | -4.9 | -53.2 | -0.7 | -3.5 | 1.9
COc1ccc(OC)c(S(=O)(=O)c2ccc([N+](=O)[O-])cc2Cl)c1 | 1.8 | -10.8 | 89.4* | -0.8 | -4.7 | 3.9
C/S(=N\S(=O)(=O)c1ccc(Cl)cc1)c1sc(Cl)c2c1C(=O)CC(C)(C)C2 (stereo not drawn) | -7.0 | -3.0 | -23.7 | 0.0 | 82.6* | 0.8
CC1(C)N=c2ccc([N+](=O)[O-])cc2=N1 | 37.6* | -6.2 | -6.8 | -0.4 | -7.9 | 5.5
CCc1ccc(-n2nnnc2/C=C/N2CCOCC2)cc1 | 2.8 | -8.8 | 2.3 | -0.8 | -7.9 | -1.6
CCOC(=O)c1c(NC(=S)Nc2cc(C)nn2-c2ccccc2)sc(C)c1C | 2.2 | -8.7 | -77.0 | -0.1 | 10.4 | 1.4
CC(C)NC(=O)NC1CCCCNC1=O (stereo not drawn) | 1.5 | -6.8 | -22.7 | -0.3 | -11.4 | -0.6
Cc1ccnc(N(C(=O)Nc2cccc(Cl)c2)C2=NCC(C)S2)c1 (stereo not drawn) | -1.9 | -1.4 | 20.0 | -0.4 | 8.4 | -5.5
Cc1c2c(=O)n(C)ncc2c(-c2ccccc2)n1-c1ccc([N+](=O)[O-])cc1 | 2.3 | -8.1 | -29.5 | 0.3 | 25.6 | 0.1
Cc1nccc(-c2cccc(NN=C(C#N)C#N)c2)n1 | -0.3 | -8.7 | -67.9 | 0.4 | 104.4* | 26.1
CN(CCC#N)c1ccc(/C=N/NC(=O)C2CCN(C(=S)NC3CC4C=CC3C4)CC2)cc1 (stereo not drawn) | 10.0 | -7.4 | 8.7 | -0.5 | 66.5 | 10.3
Cc1cc(N=C(N)N=C(N)N)no1 | -0.4 | -3.7 | -35.3 | -0.6 | -13.0 | 1.1
SMILES | PME-1 Maybridge | rat GALR2 ag | Nox1 inhibitor | NOTCH agonist | S1P1 agonist | Luminol counter
Cc1nnsc1C(=O)N(Cc1ccccc1)C(C)C | -1.8 | -5.0 | -41.4 | -0.2 | 1.9 | 3.4
CCOc1ccc(NC(=O)c2cc(C)n(C)n2)cc1 | -2.6 | -7.8 | -22.4 | -0.3 | 125.7* | 2.0
Cc1nn(-c2ccccc2)nc1CNC(=O)C1=Cc2ccccc2OC1 | -6.4 | -3.0 | -3.8 | 2.3* | -14.4 | -2.2
COc1ccc(/C(C#N)=C/c2cnc(-c3ccccc3)[nH]2)cc1 | 49.8* | -3.8 | -0.5 | -0.4 | -4.9 | -3.8
COc1ccc(C(C)=O)cc1CSc1nccc(=O)[nH]1 | -2.2 | -7.4 | -18.2 | -0.7 | 4.0 | 0.0
CSc1nc(N)nc(-c2cccs2)c1C#N | -6.2 | -4.0 | -37.5 | -0.9 | -12.2 | 3.7
CCOC(=O)c1c(C)nsc1N/N=C(\C#N)C(=O)c1ccc(Cl)cc1 | 9.8 | -11.7 | 73.8 | · | 113.0* | 24.5
N#C/C(=C\c1ccc(Cl)c(Cl)c1)c1ccc(NC(N)=O)cc1 | -4.4 | 135.4* | 11.8 | 0.2 | -48.1 | -6.7
CCOC(=O)Cn1c(=O)c(-c2nc(-c3ccc(Cl)cc3)cs2)cn(C(C)C)c1=O | -0.1 | 15.6* | -40.8 | -0.6 | 9.6 | 2.4
COc1ccc(OC(=O)c2ccc3ncccc3c2)cc1 | 7.5 | -6.7 | 91.9* | -0.3 | 19.1 | -3.3
C/S(=N/C(=O)Nc1ccc(Cl)cc1)c1sc(Cl)c2c1C(=O)CC(C)(C)C2 (stereo not drawn) | -4.2 | -3.3 | -37.9 | -1.0 | 55.2 | 3.0
CCOC(=O)CSc1c(C(=O)OCC)c(=O)n(-c2ccccc2)c(=S)n1-c1ccccc1 | -17.1 | -4.3 | -5.0 | -0.6 | -9.6 | -0.2
C/C(=N\N=C(/C)c1cccc([N+](=O)[O-])c1)c1cccc([N+](=O)[O-])c1 | -5.1 | 6.0 | -45.4 | -0.6 | -5.3 | 2.6
CN1C2CCC1CC(NC(=O)CSCc1ccc(Cl)cc1Cl)C2 (stereo not drawn) | 8.8 | 51.2* | 8.1 | -0.2 | -2.2 | -7.8
CSc1nc(-c2cccs2)cc(C(F)(F)F)c1C#N | -2.6 | 31.0* | -39.6 | 0.0 | -13.4 | 3.0
O=C(NCc1csc(-c2cccs2)n1)C1=Cc2ccccc2OC1 | 4.1 | -3.5 | 23.1 | 0.2 | 24.8 | -6.0
N#C/C(=C\Nc1cc(C(F)(F)F)cc(C(F)(F)F)c1)C(=O)Nc1ccc(Cl)cc1 | 0.0 | -8.8 | 12.1 | -0.5 | 30.4 | -2.0
CC(=O)n1nccc1-c1c(C)nc2ccccn12 | -1.6 | -4.8 | -33.7 | 0.1 | -2.4 | -0.5
Cc1cc(OCc2ccccc2)ccc1[N+](=O)[O-] | 2.8 | -6.2 | -15.1 | 2.5* | 4.3 | -1.7
O=[N+]([O-])c1cc(Cl)ccc1Sc1ccccc1NS(=O)(=O)c1ccc(F)cc1 | 63.1* | -9.2 | 8.0 | -0.3 | 73.3 | 4.8
Nc1cc(Cl)c(S(N)(=O)=O)cc1S(=O)(=O)NCc1ccccc1 | 7.0 | -4.9 | -10.3 | -0.7 | -9.5 | -4.2
Cc1cc(S(=O)(=O)NNc2ncnc3cc(C(C)(C)C)sc23)c(C)cc1Cl | -24.5 | 2.1 | 93.7* | -0.1 | -14.4 | -0.7
NS(=O)(=O)c1ccc(NNC(=O)c2c(F)cccc2Cl)cc1 | 10.9 | -5.9 | 80.7* | 0.2 | -10.4 | 3.3
N#C/C(=C\Nc1cc(C(F)(F)F)cc(C(F)(F)F)c1)S(=O)(=O)Cc1ccc(Cl)cc1 | -1.0 | -8.8 | 6.8 | -0.6 | 100.4* | 4.7
Nc1nc(NC2CCCCNC2=O)n[nH]1 (stereo not drawn) | 7.6 | -6.9 | 92.5* | -0.2 | -3.8 | 62.1
CN(C)c1ccc(/C=N/Nc2c(Cl)cncc2Cl)cc1 | 2.0 | -3.6 | 102.4* | 0.6 | 35.5 | 3.4
Cc1nccc(-c2cccc(N/N=C(\C#N)S(=O)(=O)c3ccccn3)c2)n1 | 0.6 | -7.1 | -18.9 | 0.1 | -2.2 | -1.0
